Reference: PubChem BioAssay (EPA / NIEHS)
Values joined by “and” are separate entries in the source; they are usually repeats but may differ in a detail not shown here. Equal values may be shown once. Records with an inconclusive call do not appear. Active and inactive are the calls of the source. Rule for the calls, unless noted: active = hit-call score of the fitted dose curve at least 0.9, where 1 is the maximum; inconclusive = response in the unintended direction; inactive = score below 0.9.

Legend:
[1] = molecular target: human Peroxisome Proliferator-activated Receptor alpha (PPARa), PPARA (gene 5465) (UniProt Q07869); assay: ATG_PPARa_TRANS: Attagene TRANS-FACTORIAL HepG2 Assay for human Peroxisome Proliferator-activated Receptor alpha (PPARa) (AID 2283001);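 for AC50: potency for gain of reporter signal over DMSO so agonist or activator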
In short: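 Read-out is fluorescence of reporter cDNA fragments resolved by capillary electrophoresis after RT-PCR. Human HepG2 liver cells carried transfected PPARa-Gal4 chimera and GAL4-UAS reporter units, treated 24 h; activity scored as increase over DMSO.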

[2] = molecular target: human Peroxisome Proliferator-activated Receptor delta (PPARd), PPARD (gene 5467) (UniProt Q03181); assay: ATG_PPARd_TRANS: Attagene TRANS-FACTORIAL HepG2 Assay for human Peroxisome Proliferator-activated Receptor delta (PPARd) (AID 2283002)
In short: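 Read-out is induced reporter mRNA, quantified by RT-PCR with fluorescent labelling and capillary electrophoresis after 24 h dosing. Cells are HepG2 transiently carrying multiple GAL4-UAS reporter units driven by exogenous NR-GAL4 chimeras; DMSO serves as baseline.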

[3] = read-out: Intercellular Adhesion Molecule 1 (ICAM1), ICAM1 (gene 3383); assay: BSK_3C_ICAM1: BioMAP Diversity Plus: 3C Assay for Intercellular Adhesion Molecule 1 (ICAM1) Biomarker Activity (AID 2283003; active = hit-call score of the fitted dose curve at least 0.9, where 1 is the maximum; inactive = score below 0.9); conditions: primary human endothelial cells (HUVEC); actives raise or lower the signal
In short: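 HUVEC primary cells stimulated under 3C conditions; ICAM1 measured by ELISA 24 h after compound dosing. Curves fitted bidirectionally against the DMSO baseline. Overt cytotoxicity checked by SRB staining of parallel cultures.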

[4] = molecular target: human Retinoic Acid Receptor beta (RARb), RARB (gene 5915) (UniProt P10826); assay: ATG_RARb_TRANS: Attagene TRANS-FACTORIAL HepG2 Assay for human Retinoic Acid Receptor beta (AID 2283004)
In short: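 HepG2, transient MRTU transfection, NR–Gal4 chimera, 24 h treatment; RT-PCR plus CE fluorescence detection of reporter mRNA; gain of signal vs DMSO.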

[5] = BSK_3C_Proliferation: Cell Proliferation Assessment in the BioMAP Diversity Plus: 3C Assay (AID 2283006; active = hit-call score of the fitted dose curve at least 0.9, where 1 is the maximum; inactive = score below 0.9;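 for AC50: potency may reflect either rise or fall in cell number versus DMSO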); conditions: primary human endothelial cells (HUVEC)
In short: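 Subconfluent HUVEC (3C system) cultured with chemical; relative cell number read at 48 h by sulforhodamine B total-protein staining (0.1% SRB after 10% TCA fixation, 560 nm). Bidirectional fit relative to DMSO.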

[6] = molecular target: Peroxisome proliferator-activated receptor gamma (Homo sapiens) (UniProt P37231); assay: ATG_PPARg_TRANS: Attagene TRANS-FACTORIAL HepG2 Assay for human Peroxisome Proliferator-activated Receptor-gamma (PPARg) (AID 2283007)
In short: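 Endpoint reflects upward reporter mRNA change versus DMSO controls. Setup: transiently transfected HepG2, GAL4-UAS reporters driven by chimeric NR-Gal4, 24 h incubation, RT-PCR with capillary electrophoresis read-out.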

[7] = molecular target: Nuclear receptor subfamily 1 group I member 2 (Homo sapiens) (UniProt O75469); assay: ATG_PXR_TRANS: Attagene TRANS-FACTORIAL HepG2 Assay for human Pregnane X Receptor (PXR) (AID 2283008)
In short: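 Fluorescence intensity of FAM-labelled, HpaI-digested reporter amplicons, separated by capillary electrophoresis, quantifies induction. HepG2 cells with PXR-Gal4 trans-reporter system were exposed 24 h; DMSO defines baseline.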

[8] = molecular target: human Retinoic Acid Receptor gamma (RARg), RARG (gene 5916) (UniProt P13631); assay: ATG_RARg_TRANS: Attagene TRANS-FACTORIAL HepG2 Assay for human Retinoic Acid Receptor gamma (RARg) (AID 2283009)
In short: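 HepG2 transiently transfected with GAL4-UAS reporter units and chimeric NR-Gal4 constructs; 24 h compound exposure. Reporter mRNA quantified by RT-PCR, FAM labeling, HpaI digestion and capillary electrophoresis; gain-of-signal versus DMSO.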

[9] = molecular target: human RAR-related Orphan Receptor beta (RORb), RORB (gene 6096) (UniProt Q92753); assay: ATG_RORb_TRANS: Attagene TRANS-FACTORIAL HepG2 Assay for human RAR-related Orphan Receptor beta (RORb) (AID 2283010)
In short: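 HepG2 cells transiently transfected with GAL4-UAS reporter units expressing chimeric NR-Gal4 protein; reporter mRNA measured 24 h after dosing by RT-PCR, 6-FAM labelling and capillary electrophoresis. Gain-of-signal fitted relative to DMSO baseline.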

[10] = molecular target: Retinoic acid receptor alpha (Homo sapiens) (UniProt P10276); assay: ATG_RARa_TRANS: Attagene TRANS-FACTORIAL HepG2 Assay for human Retinoic Acid Receptor alpha (RARa) (AID 2283005);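 for AC50: potency for increased reporter signal meaning RARa activation over DMSO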
In short: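 Reporter transcripts, measured by RT-PCR with fluorescent labeling and capillary electrophoresis after 24 h dosing, reflect activity of an exogenous human RARa–GAL4 fusion in transiently transfected HepG2. Fitted for increase relative to DMSO.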

Measured: AC50

Chain of human Retinoic Acid Receptor gamma (RARg), RARG (gene 5916) (P13631 whole entry, looked up, the tested form may be a part): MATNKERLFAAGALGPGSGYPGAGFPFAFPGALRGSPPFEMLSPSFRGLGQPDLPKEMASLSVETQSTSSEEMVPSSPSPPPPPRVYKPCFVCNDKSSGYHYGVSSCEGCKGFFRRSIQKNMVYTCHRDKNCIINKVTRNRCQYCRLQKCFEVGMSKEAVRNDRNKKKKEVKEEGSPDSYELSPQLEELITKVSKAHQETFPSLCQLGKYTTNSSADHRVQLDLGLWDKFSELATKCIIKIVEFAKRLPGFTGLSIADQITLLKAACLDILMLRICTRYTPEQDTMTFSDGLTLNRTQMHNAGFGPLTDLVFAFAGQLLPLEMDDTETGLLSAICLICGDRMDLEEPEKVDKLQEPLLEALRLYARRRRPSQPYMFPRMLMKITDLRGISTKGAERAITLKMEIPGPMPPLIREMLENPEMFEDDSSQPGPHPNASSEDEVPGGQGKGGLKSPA
Chain of human Peroxisome Proliferator-activated Receptor delta (PPARd), PPARD (gene 5467) (Q03181 whole entry, looked up, the tested form may be a part): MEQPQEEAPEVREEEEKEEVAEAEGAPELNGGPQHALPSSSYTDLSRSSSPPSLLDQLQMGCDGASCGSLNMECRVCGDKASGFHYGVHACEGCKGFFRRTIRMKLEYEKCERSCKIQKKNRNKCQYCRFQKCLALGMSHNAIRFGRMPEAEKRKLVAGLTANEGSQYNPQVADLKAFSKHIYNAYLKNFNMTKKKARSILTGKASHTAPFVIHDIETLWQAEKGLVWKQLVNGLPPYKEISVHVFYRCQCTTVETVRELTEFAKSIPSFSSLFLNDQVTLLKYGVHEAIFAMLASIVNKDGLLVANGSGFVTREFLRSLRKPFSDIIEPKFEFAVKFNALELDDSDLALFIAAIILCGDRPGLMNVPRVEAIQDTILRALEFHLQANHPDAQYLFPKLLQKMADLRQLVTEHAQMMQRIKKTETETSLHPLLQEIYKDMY
Chain of Nuclear receptor subfamily 1 group I member 2 (Homo sapiens) (O75469 whole entry, looked up, the tested form may be a part): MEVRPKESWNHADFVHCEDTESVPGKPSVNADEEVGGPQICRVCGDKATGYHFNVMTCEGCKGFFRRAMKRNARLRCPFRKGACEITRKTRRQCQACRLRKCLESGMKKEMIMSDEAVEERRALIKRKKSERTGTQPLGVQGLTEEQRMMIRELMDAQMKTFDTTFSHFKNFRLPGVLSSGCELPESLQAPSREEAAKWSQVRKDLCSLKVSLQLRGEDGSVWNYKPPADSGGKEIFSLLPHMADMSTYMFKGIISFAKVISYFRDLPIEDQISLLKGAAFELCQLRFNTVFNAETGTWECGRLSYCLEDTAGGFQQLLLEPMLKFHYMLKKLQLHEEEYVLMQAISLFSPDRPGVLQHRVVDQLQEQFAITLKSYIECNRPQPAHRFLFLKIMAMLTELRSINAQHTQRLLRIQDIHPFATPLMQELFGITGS
Chain of human Peroxisome Proliferator-activated Receptor alpha (PPARa), PPARA (gene 5465) (Q07869 whole entry, looked up, the tested form may be a part): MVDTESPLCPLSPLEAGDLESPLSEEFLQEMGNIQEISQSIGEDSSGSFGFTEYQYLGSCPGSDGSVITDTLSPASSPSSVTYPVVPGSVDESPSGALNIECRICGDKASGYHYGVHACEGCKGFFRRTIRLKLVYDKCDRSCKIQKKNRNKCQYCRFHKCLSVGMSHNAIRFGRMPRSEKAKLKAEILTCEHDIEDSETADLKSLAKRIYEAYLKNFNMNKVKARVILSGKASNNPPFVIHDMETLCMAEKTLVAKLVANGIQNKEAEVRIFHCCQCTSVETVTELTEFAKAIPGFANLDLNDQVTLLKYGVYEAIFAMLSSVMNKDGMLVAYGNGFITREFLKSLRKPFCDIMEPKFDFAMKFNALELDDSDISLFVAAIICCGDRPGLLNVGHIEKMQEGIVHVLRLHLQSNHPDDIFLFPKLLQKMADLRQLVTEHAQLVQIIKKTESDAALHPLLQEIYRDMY
Chain of Peroxisome proliferator-activated receptor gamma (Homo sapiens) (P37231 whole entry, looked up, the tested form may be a part): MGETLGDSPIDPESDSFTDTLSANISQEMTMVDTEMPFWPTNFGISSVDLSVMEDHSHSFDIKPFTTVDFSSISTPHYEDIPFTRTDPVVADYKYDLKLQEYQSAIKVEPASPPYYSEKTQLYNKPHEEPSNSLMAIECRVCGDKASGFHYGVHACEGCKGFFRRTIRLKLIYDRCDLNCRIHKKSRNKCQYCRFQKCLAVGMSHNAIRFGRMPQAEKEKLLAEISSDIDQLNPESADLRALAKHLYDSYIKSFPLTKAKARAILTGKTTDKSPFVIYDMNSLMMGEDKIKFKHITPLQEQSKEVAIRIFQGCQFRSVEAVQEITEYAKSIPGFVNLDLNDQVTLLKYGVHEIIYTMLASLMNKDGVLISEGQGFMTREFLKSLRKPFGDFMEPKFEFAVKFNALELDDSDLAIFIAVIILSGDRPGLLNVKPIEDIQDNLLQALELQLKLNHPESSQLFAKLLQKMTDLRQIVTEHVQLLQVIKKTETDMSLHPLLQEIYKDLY
Chain of Retinoic acid receptor alpha (Homo sapiens) (P10276 whole entry, looked up, the tested form may be a part): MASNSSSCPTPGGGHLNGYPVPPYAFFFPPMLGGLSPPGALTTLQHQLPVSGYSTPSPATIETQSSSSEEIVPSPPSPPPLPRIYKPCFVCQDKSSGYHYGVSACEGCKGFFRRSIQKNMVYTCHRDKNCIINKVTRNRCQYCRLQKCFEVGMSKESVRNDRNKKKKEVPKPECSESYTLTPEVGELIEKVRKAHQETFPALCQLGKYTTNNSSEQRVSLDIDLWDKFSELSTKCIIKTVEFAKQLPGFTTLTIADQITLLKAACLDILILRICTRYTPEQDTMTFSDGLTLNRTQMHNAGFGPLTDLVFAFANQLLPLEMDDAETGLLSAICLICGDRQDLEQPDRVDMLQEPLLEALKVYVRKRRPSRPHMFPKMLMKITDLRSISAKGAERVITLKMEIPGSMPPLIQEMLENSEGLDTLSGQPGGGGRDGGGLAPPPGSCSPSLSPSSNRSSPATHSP
Chain of human RAR-related Orphan Receptor beta (RORb), RORB (gene 6096) (Q92753 whole entry, looked up, the tested form may be a part): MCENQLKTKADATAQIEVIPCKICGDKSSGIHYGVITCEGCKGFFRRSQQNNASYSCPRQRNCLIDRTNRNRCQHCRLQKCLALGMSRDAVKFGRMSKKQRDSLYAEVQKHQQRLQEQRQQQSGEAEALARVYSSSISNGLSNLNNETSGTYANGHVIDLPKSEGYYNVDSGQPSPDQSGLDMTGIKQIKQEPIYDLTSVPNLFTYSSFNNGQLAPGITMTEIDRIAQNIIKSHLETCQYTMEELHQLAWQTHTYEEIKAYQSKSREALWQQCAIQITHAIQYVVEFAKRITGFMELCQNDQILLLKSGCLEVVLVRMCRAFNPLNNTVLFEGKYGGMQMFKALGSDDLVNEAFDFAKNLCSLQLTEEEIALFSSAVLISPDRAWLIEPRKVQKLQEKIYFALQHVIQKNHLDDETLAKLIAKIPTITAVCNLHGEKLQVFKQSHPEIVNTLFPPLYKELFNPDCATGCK
Chain of human Retinoic Acid Receptor beta (RARb), RARB (gene 5915) (P10826 whole entry, looked up, the tested form may be a part): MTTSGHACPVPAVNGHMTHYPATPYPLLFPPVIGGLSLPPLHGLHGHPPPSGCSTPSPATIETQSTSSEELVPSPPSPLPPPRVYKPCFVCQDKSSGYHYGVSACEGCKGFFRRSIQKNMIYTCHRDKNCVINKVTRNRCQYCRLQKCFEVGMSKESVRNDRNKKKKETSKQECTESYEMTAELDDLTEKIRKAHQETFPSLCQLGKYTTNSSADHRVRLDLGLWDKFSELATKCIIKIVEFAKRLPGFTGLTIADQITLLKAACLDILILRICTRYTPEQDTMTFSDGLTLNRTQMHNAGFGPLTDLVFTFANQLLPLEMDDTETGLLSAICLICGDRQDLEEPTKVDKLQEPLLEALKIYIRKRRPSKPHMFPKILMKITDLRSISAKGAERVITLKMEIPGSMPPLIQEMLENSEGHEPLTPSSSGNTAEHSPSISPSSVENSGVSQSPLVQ

CC(C)(O)c1ccc(CNC(=O)c2cccnc2Oc2ccc3nonc3c2)cc1
active: [1] 1.08 µM | [6] 27 µM | [7] 10.5 µM
not listed: [9] | [10]
inactive: all other assays above

CCCCCCCCOC(=O)c1cc(O)c(O)c(O)c1
active: [1] 33.4 µM | [2] 39.7 µM | [3] 35.5 µM | [5] 17 µM | [6] 39.8 µM | [7] 6.39 µM
inactive: [4] | [8] | [9]

O=CCCCC=O
active: [5] 25.1 µM
not listed: [4] | [8] | [10]
inactive: all other assays above

O=C1c2ccccc2C(=O)N1CCc1noc(-c2ccc(CN3CCCCCC3)s2)n1
inactive: [2] | [3] | [5] | [6]
active: [7] 2.72 µM

CC/C(=C(/CC)c1ccc(O)cc1)c1ccc(O)cc1
inactive: [4] | [8] | [9]
active: [3] 32.8 µM | [5] 20 µM

CC[C@@H]1C[C@H](N(Cc2cc(C(F)(F)F)cc(C(F)(F)F)c2)C(C)=O)c2cc(C(F)(F)F)ccc2N1C(=O)OC(C)C
active: [10] 1.1 µM | [7] 0.118 µM
not listed: [1] | [9]
inactive: all other assays above

NC(=O)c1nc(-c2cccc(-c3cc(F)ccc3OCC(F)(F)C(F)(F)F)c2)n[nH]1
active: [5] 32.4 µM | [6] 13 µM | [7] 8.71 µM
inactive: [2]

O=C=NCCCCCCN=C=O
inactive: [2] | [3] | [5] | [6] | [7] | [9]

C[C@]12CC[C@@H]3c4ccc(O)cc4CC[C@H]3[C@@H]1CC[C@H]2O
active: [5] 9.12 µM | [7] 4.02 µM [middle of 4 runs]
not listed: [1]
inactive: all other assays above

O=C(OCCCCCCOC(=O)c1ccccc1)c1ccccc1
inactive: [2] | [3] | [4] | [7] | [8]
active: [5] 20.7 µM

Cc1cc2c(cc1C(F)(F)F)N(C(=O)Nc1ccc(Oc3cccnc3C)nc1)CC2
active: [5] 9.22 µM
not listed: [1] | [9] | [10]
inactive: all other assays above

COc1cccc([C@H](O)C2CCN(CCc3ccc(F)cc3)CC2)c1OC
inactive: [2] | [3] | [5] | [7] | [8]

CC1(C)NC(=O)N(c2ccc([N+](=O)[O-])c(C(F)(F)F)c2)C1=O
inactive: [1] | [3] | [5] | [6] | [8]

C[C@]12CC[C@@H]3c4ccc(O)cc4CC[C@H]3[C@@H]1CCC2=O
inactive: [1] | [3] | [9]
active: [5] 20.7 µM

Cc1ccc2oc(CN(Cc3ccccc3)C(=O)Nc3c(F)cc(F)cc3F)c(-c3ccc(Cl)cc3)c2c1
inactive: [3] | [10] | [6]
active: [5] 7.43 µM | [7] 1.24 µM

CC(C)(c1cc(Br)c(O)c(Br)c1)c1cc(Br)c(O)c(Br)c1
active: [3] 36 µM | [5] 28 µM | [7] 6.78 µM and 10.5 µM
inactive: [4] | [10] | [8]

CC[C@H](NC(=O)c1cc(F)ccc1NS(=O)(=O)c1cccc2cccnc12)c1ccccc1
inactive: [2] | [3] | [4] | [5]
active: [6] 13.1 µM | [7] 0.0124 µM

CCCCCCCCN(C)CCCCCCCC
not listed: [1] | [6] | [10]
inactive: all other assays above

CCCCCCCC[Si](OCC)(OCC)OCC
active: [5] 18.4 µM
not listed: [1] | [7]
inactive: all other assays above

Oc1ccc2ccccc2c1
inactive: [1] | [3] | [6] | [7] | [9]
active: [5] 10.7 µM

c1ccc2n[nH]nc2c1
not listed: [1] | [4] | [8]
inactive: all other assays above

CCN(Cc1cccnc1)C(=O)c1cccc(Cl)c1[C@]1(C)C(=O)N(Cc2ccc(OC)cc2OC)c2ccc(Cl)cc21
inactive: [2] | [3] | [6] | [8]
active: [5] 5.12 µM | [7] 0.0262 µM

CCCC(=O)OCCC(C)C
inactive: [3] | [4] | [10] | [5] | [8]

CC(=O)N1CCN(c2ccc(OC[C@H]3CO[C@](Cn4ccnc4)(c4ccc(Cl)cc4Cl)O3)cc2)CC1
active: [5] 23.8 µM
inactive: [3] | [6] | [7]

Cc1oc2c(NC(=O)c3c(Cl)cccc3Cl)cccc2c1C(C)(C)O
active: [5] 21.4 µM | [6] 3.28 µM | [7] 0.204 µM
not listed: [1] | [9]
inactive: all other assays above

O=C1O[C@H]([C@@H](O)CO)C(O)=C1O
inactive: [2] | [3] | [5] | [6]

Clc1ccccc1C(c1ccccc1)(c1ccccc1)n1ccnc1
active: [3] 31.5 µM | [5] 13.7 µM | [7] 0.24 µM

CN1C(=O)N(c2ccccc2Br)Cc2cnc(Nc3ccc4c(c3)OCC(CO)O4)nc21 (configuration not stated)
inactive: [6] | [7]
active: [3] 28.1 µM | [5] 2.28 µM

O=C(O)Cn1c(=O)n(Cc2ccc(Br)cc2F)c(=O)c2ccc(Cl)cc21
active: [6] 6.18 µM | [7] 11 µM
inactive: [1] | [3] | [5] | [8]

CCN(Cc1cccc(S(=O)(=O)O)c1)c1ccc(C(=C2C=CC(=[N+](CC)Cc3cccc(S(=O)(=O)O)c3)C=C2)c2ccccc2S(=O)(=O)[O-])cc1
inactive: [2] | [3] | [5] | [6] | [7] | [9]

CN(C)c1ccc(C(=C2C=CC(=[N+](C)C)C=C2)c2ccc(N(C)C)cc2)cc1
active: [3] 10.3 µM | [5] 2.42 µM | [6] 16.8 µM
inactive: [2] | [4]

O=C(O)c1ccccc1-n1cc(C(=O)O)c(=O)c2cc(Nc3c(F)cc(F)cc3Cl)c(Cl)cc21
not listed: [1] | [6]
inactive: all other assays above

CCCCCCCCCC(=O)O
inactive: [3] | [5] | [7] | [8] | [9]
active: [1] 29.1 µM | [6] 29.2 µM and 12.3 µM

OCCO
not listed: [1] | [6]
inactive: all other assays above

CO[C@H]1/C=C/O[C@@]2(C)Oc3c(C)c(O)c4c(O)c(c(/C=N/N5CCN(C)CC5)c(O)c4c3C2=O)NC(=O)/C(C)=C\C=C\[C@H](C)[C@H](O)[C@@H](C)[C@@H](O)[C@@H](C)[C@H](OC(C)=O)[C@@H]1C
inactive: [2] | [3] | [4] | [10] | [5] | [6]

Cc1cc(F)ccc1-c1cc(N2CC[C@@H](O)[C@H]2CO)ncc1N(C)C(=O)C(C)(C)c1cc(C(F)(F)F)cc(C(F)(F)F)c1
active: [3] 12.8 µM | [5] 5.65 µM | [7] 1.14 µM
inactive: [2] | [6]

CCO[Si](CCCNC(N)=O)(OCC)OCC
inactive: [3] | [10] | [5] | [8]

CCN(CC)C(=O)c1cc(S(=O)(=O)Cc2ccccc2)c(N2CCC(c3ccccc3)CC2)cc1N(CC)CCN(C)C
active: [3] 28.7 µM | [5] 6.12 µM | [7] 0.091 µM
inactive: [10] | [8]

Cc1occc1C(=O)Nc1ccc(C(=O)N2CCC(F)(F)/C(=C\C(=O)N3CCC(N4CCCCC4)CC3)c3ccccc32)cc1
active: [1] 53 µM | [6] 59.6 µM | [7] 25.5 µM
inactive: [3] | [5]

O=c1ccc2ccccc2o1
inactive: [3] | [10] | [5]
